Compound activity (PubChem BioAssay)
Hits are enriched below; roughly 4.7% of the tested compounds scored in any of these assays.
TRHR PAM: allosteric enhancers of human TRH receptor. TRHR cells, fluo-8 calcium fluorescence, EC20 TRH enhancement. enhancement, % at 2 µM. 360,000 tested, 0.66% active. AID 493056; in the data active = enhancement above about 30%; also: 0% is about no effect
Target sequence (P34981 whole entry, looked up): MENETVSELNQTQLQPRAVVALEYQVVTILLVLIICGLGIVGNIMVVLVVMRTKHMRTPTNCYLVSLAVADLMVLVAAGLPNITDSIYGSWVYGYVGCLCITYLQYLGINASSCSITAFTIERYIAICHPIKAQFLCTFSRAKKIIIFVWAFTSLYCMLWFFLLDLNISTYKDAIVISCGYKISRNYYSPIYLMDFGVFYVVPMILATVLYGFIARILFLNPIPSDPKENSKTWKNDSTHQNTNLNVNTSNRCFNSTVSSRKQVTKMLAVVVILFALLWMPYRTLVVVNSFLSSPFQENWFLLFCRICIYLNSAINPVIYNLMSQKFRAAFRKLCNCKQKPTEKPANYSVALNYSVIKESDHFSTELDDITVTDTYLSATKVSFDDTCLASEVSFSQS
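TRHR-expressing cells loaded with fluo-8 calcium dye were read kinetically (ex 480/em 530) during compound addition, then stimulated with an EC20 of TRH (10 nM final). Enhancement of the Gq-mediated intracellular calcium response was scored.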
TRHR agonist: activates the human TRH receptor; activation, % at 2 µM; TRHR cells, calcium flux fluo-8, FDSS agonist mode; P34981; 360,000 tested, 0.18% active; also: 0% is about no effect
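TRHR-expressing cells loaded with fluo-8 calcium dye; 23 nL library compound pin-transferred, kinetic FDSS fluorescence (Ex 480/Em 530) recorded about 180 s for agonist-induced calcium release, before a 10 nM TRH EC20 addition for potentiator mode.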
D1 antagonist: human D1 dopamine receptor antagonism; P21728; activity change, negative = inhibition, % at 10 µM; 360,000 tested, 3.2% active; HEK293 TREx D1 cells, calcium flux, dopamine EC80; hits give low values; in the data active = activity change below about -30%; also: % is scaled to controls: 0 for no effect and ±100 for the full control effect
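Calcium flux readout: force-coupled, inducible Hek293 Trex D1 line, cells induced overnight at 30 C with tetracycline, dye-loaded 30–90 min at RT. Antagonism scored against EC80 dopamine challenge given 180 s after compound.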
D1 potentiator: potentiators of human D1 dopamine receptor | HEK293 TREx D1 cells, calcium flux, dopamine EC20 potentiation | potentiation, % at 10 µM | 360,000 tested, 0.036% active; in the data active = potentiation above about 30%; also: 0% is about no effect
D1 agonist: agonists of human D1 dopamine receptor | activation, % at 2 µM | AID 504660 | HEK293 T-REx D1 cells, calcium flux, agonist mode | 360,000 tested, 1% active; also: 0% is about no effect
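Agonism was scored from calcium flux recorded over 180 s (1 read/s) after pintool compound addition, following a 10-cycle baseline. Cells were inducible force-coupled HEK293 TREx D1, plated overnight at 30 C and loaded with no-wash calcium dye.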
Active calls of the source: *; ! = not active in a repeat. Rule as the data show it, unless noted: active = activation above about 30%; inactive = the rest.

SMILES	TRHR PAM	TRHR agonist	D1 antagonist	D1 potentiator	D1 agonist
CC(C)Cn1cnc2c(c(-c3ccccc3)c(-c3ccccc3)n2Cc2ccco2)c1=N	-9	1	20	-2	34*
COc1ccc(CCN2C(=O)CN=C2Nc2ccc(F)cc2)cc1OC	5	0	-39*	2	0
CCN1CCN(C(=S)Nc2ccc3nc4n(c(=O)c3c2)CCCCC4)CC1	0	0	-2	-4	36*
CC(C)CN1C(=O)c2ccc(NC(=O)c3ccco3)cc2C1=O	-7	0	-10	-3	3
COc1cccc(NC(=O)c2cn(C3CCCCC3)c(=O)c3c2c2ccccc2n3C)c1	1	0	14	4	1
CC(C)(C)c1cc[n+](-c2[nH]c(=O)sc2/C=N/NC([S-])=Nc2ccccc2)cc1	1	18	4	-2	91*
CC(/C=C\c1cccnc1)=C/C(=O)O	-3	1	-62*!	-10	3
CC(C)c1ccc(NC(=O)c2ccc(CN3CC(=O)N4CCCCC4C3=O)cc2)cc1 (stereo not drawn)	2	-1	-2	-2	1
CCOC(=O)c1ccc(NC(=S)NCc2ccccc2)cc1	-1	1	-56*	-17	22
Cc1nc2nc(NCc3ccc(Br)cc3)[nH]n2c(=O)c1Cc1ccccc1	-1	0	3	-2	-1
Cc1ccc(Cn2c(CO)cnc2SCC(=O)Nc2ccc(C)c(Cl)c2)cc1	-3	-2	-7	-4	25
CCOc1ccccc1NC(=O)NC(CC)c1c(-n2cccc2)sc2c1CCN(C)C2 (stereo not drawn)	6	0	6	4	2
O=C(N/N=C/c1sc2ccccc2c1O)c1cccc2ccccc12	5	6	1	0	31*
CC1=Nc2ccccc2/C1=C/c1sc(=N)n(-c2nccs2)c1O	-1	16	-8	-4	58*
COc1ccc(OC)c(NC(=O)CN2CCCN(Cc3ccccc3Cl)S2(=O)=O)c1	-2	-1	-9	5	8
CCOC(=O)c1cc(S(=O)(=O)NCc2ccc(F)cc2)[nH]n1	3	-1	-21	-2	3
Cc1cc2c(n1-c1ccc(C(=O)NCc3cccc(Br)c3)cc1)CCC(C)C2 (stereo not drawn)	7	0	-60*	-4	2
N#CC1=C(N)OC2=C(CCC/C2=C/c2ccoc2)C1c1ccoc1 (stereo not drawn)	18	2	3	1	10
CCOC(=O)NC(=O)/C(C#N)=C/c1ccc(N(C)C)cc1	13	10	-26	-5	31*
CCOC(=O)c1c(C)oc2ncnc(Nc3ccc(F)cc3Cl)c12	-1	-2	1	0	1
CCOC(=O)c1c(C)oc2nc(C)nc(NCc3ccc(F)cc3)c12	-2	0	2	-4	4
CCC(C)[C@H](NC(=O)Nc1cccc(Cl)c1)C(=O)O (stereo partly drawn)	-12	0	-12	-2	31*
Cc1ccccc1C(=O)Nc1cc(NC(=O)c2ccccc2C)cc(C(=O)O)c1	2	0	-38*	-4	7
Cc1ccc2nc(N3C(=O)C(O)=C(C(=O)c4ccc(C)o4)C3c3cccc(O)c3)sc2c1 (stereo not drawn)	-2	1	-35*	-4	4
CCOC(=O)C1CCN(S(=O)(=O)c2ccc(NC(=O)c3ccco3)cc2)CC1	1	-1	-33*	-6	2
SMILES	TRHR PAM	TRHR agonist	D1 antagonist	D1 potentiator	D1 agonist
COc1cccc(NC(=O)C2CCCN(S(=O)(=O)c3c(C)[nH]c(=O)[nH]c3=O)C2)c1 (stereo not drawn)	-6	0	1	6	0
C#CCSc1ncc(-c2ccccc2)cn1	5	0	-3	-3	2
CCCOc1ccccc1-c1nc(SCC(=O)c2ccccc2)n[nH]1	-4	-2	-1	-1	8
CN1CCN(CCOCCOc2ccc(Br)cc2Cl)CC1	-2	1	2	-8	5
COc1ccc([C@H]2CC(=O)C=C(c3cc4ccccc4s3)C2)cc1OC	-8	0	-48*	4	2
O=[N+]([O-])c1cccnc1N1CCC(c2cc(-c3ccc(Cl)cc3)n[nH]2)CC1	-8	0	-33*	0	3
Cc1nc2scc(C)n2c(=O)c1S(=O)(=O)N1CCN(c2ccc([N+](=O)[O-])cc2)CC1	6	1	-53*	-6	0
COc1cccc(NC(=O)c2ccc(-c3nc(COc4ccccc4)c(C)o3)cc2)c1	1	2	-17	-7	12
CCCN(C(=O)c1sc2nc3n(c(=O)c2c1C)CCCC3)c1ccccc1C	1	0	5	1	3
COc1ccc(/C=C\c2onc(C)c2S(=O)(=O)N2CCC(C(=O)Nc3cccc(OC)c3)CC2)cc1	11	-2	-1	0	10
COC(=O)c1cc(NC(=O)c2ccc(-c3ccccc3)cc2)ccc1Cl	-1	1	-16	-1	11
Cc1ccccc1N1CC(C(=O)Nc2ccc(S(=O)(=O)N3CCCCC3)cc2)CC1=O (stereo not drawn)	35*	-1	-11	-2	5
CCc1ccc(Sc2cc(C(=O)NCCCN3CCC(C)CC3)c3ccccc3n2)cc1	8	1	-21	0	29
COc1ccc(N(CC(=O)NCc2ccccc2Cl)S(=O)(=O)c2c(C)[nH]c(=O)[nH]c2=O)cc1	-2	0	1	-2	1
COc1ccc(CCn2c(C3CCCCC3)nc3c(c(=O)c4ccccc4n3C)c2=O)cc1	10	6	-39*	-2	126*
CC1=NN(c2ccccc2)C(=O)C1	6	0	3	2	4
COc1ccc2cc3c(N)c(C(=O)NCc4ccco4)sc3nc2c1	51*	1	-5	5	4
CC(C)N1CCN(Cc2ccncc2)CC1CCO (stereo not drawn)	-6	1	4	-4	3
CN(c1ccc(F)cc1)S(=O)(=O)c1ccc(Cl)c(C(=O)Nc2ccncc2)c1	-3	0	-48*	-3	8
Oc1c(C=Nc2cccc3cccnc23)sc2ccccc12	9	50*	-24	0	158*
CCOC(=O)CSc1nc(-c2ccccc2)nc2ccc(C)cc12	-1	3	-35*	-3	5
Cc1onc(-c2ccccc2Cl)c1C(=O)OCn1nnc2ccccc2c1=O	1	1	-50*	-7	2
CC1=C(C(=O)OC2CCCCCC2)C(c2ccc(Cl)cc2Cl)CC(=O)N1 (stereo not drawn)	7	0	18	2	5
